Laboratory results taken from PubChem BioAssay (NCI).
Several values for one entry are separate records, joined by “and”; a condition that tells them apart may be missing. Equal values may be shown once. Compounds without any hit were thinned out: in the full panel of roughly 83,000, 20% have a hit.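 96-well plates, one dose, 48 hours. Percent growth reported; active if below 10.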 Values without a mark were called inactive. Activity calls are given as the source filed them.

Tested on: MDA-MB-468 breast
Assay: NCI-60 one-dose screen, 48 h (100 = growth as untreated, 0 = no growth, -100 = all killed)
Conditions: 10 µM unless noted

Row | Structure (SMILES) | growth
1 | COC(=O)[C@H]1CCCN1C(=O)C1CCCN1C(=O)[C@@H](Cc1ccccc1)NC(=S)Nc1cc(C(F)(F)F)cc(C(F)(F)F)c1 (stereo not given in full) | 100% and 58.2%
2 | COC(=O)c1ccc(C(=O)Nc2ccccc2N)cc1 | 44%
3 | CCNCCNc1cc(-c2ccc(Cl)c(Cl)c2)c(C#N)c2nc3ccccc3n12 | -80.9% (active)
4 | Cc1ccc2sc3c(c2c1)OC(N)=C(C#N)C3c1cccc(F)c1 (stereo not given) | -14.1% (active)
5 | CNCc1cccc2c1OCCCCCCC(C)(O)CC(C)(C)S(=O)(=O)c1ccc(cc1)-c1cnc(N)c(n1)C(=O)N2 (stereo not given) | -54.1% (active)
6 | COc1ccc2[nH]cc(-c3nc(-c4c[nH]c5ncccc45)cs3)c2c1 | 39.1%
7 | CCOC(=O)c1ccc(NC(=O)Nc2nccs2)cc1 | -30.4% (active)
8 | Cc1cc(-c2ccc(N=Nc3c(S(=O)(=O)O)cc4cc(S(=O)(=O)O)cc(N)c4c3O)c(C)c2)ccc1N=Nc1cc(S(=O)(=O)O)c2ccccc2c1O | 105%
9 | O=C(/C=C/c1ccc(C(F)(F)F)cc1)Nc1ccc(C=C2c3ccccc3C(=O)c3ccccc32)cc1 | 33.5%
10 | CCOC(=O)/C=C/c1ccc([N+](=O)[O-])o1 | 53.6%
11 | CCOC(=O)C1CCN(c2ccc(N3C[C@@H](CNCc4ccc(C(=N)N)cc4)OC3=O)cc2)CC1 | 100%
12 | CNc1nc2c(s1)C(c1cccc(F)c1)CC(=O)N2 (stereo not given) | 98%
13 | CC(C)(O)C1CCCN1C(=O)c1ccccc1I (stereo not given) | 73%
14 | O=S(=O)(Nc1ccc(I)c(Cl)c1)c1ccc(-c2cnc(C3CC3)o2)cc1 | -9.49% (active)
15 | O=S(=O)(Nc1ccc(Cl)c(F)c1)c1ccc(-c2cnc(C3CC3)o2)cc1 | -25.4% (active)
16 | CC1CCC2(C(=O)O)CCC3(C)C(=CCC4C5(C)CCC(O)C(C)(C)C5CCC43C)C2C1C (stereo not given) | 24.5%
17 | COc1ccc(NC(=O)c2ccc(-c3ccccc3)cc2)c(C(N)=O)c1 | 109%
18 | CCn1cc(C(=O)O)c(=O)c2cc(F)c(N3CCN(CC(=O)Nc4ccccc4)C(C)C3)c(F)c21 (stereo not given) | 92.6%
19 | COc1ccccc1NCc1cccn1Cc1ccc(F)cc1 | 82.6%
20 | CCOC(=O)Cn1c(O)c(N=Nc2ccc(S(N)(=O)=O)cc2)c2cc(Br)ccc21 | 96.4%

Row | Structure (SMILES) | growth
21 | CCOC(=O)C1C(=O)NC(C(=O)OCC)(C(=O)OCC)C1CC (stereo not given) | 108%
22 | O=C(Cc1ccccc1)Nc1nnc(NC2CCN(c3nnc(NC(=O)Cc4ccccc4)s3)CC2)s1 | 125%
23 | C(/C=C/c1ccccc1)=Nc1ccc(CCc2ccc(N=C/C=C/c3ccccc3)cc2)cc1 | 83.3%
24 | N#Cc1ccc(OC(=O)Nc2ccc(Cl)c(Cl)c2)cc1 | 42.9%
25 | CCOc1cccc(C2CC(=O)Nc3cc4c(cc32)OCO4)c1 (stereo not given) | 34.2%
26 | CC[C@]1(O)C[C@@H]2CN(CCc3c([nH]c4ccccc34)[C@@](C(=O)OC)(c3cc4c(cc3OC)N(C)[C@H]3[C@@](O)(C(=O)OC)[C@H](OC(C)=O)[C@]5(CC)C=CCN6CC[C@]43[C@@H]65)C2)C1 | 19.8%
27 | O=CN1N=C(c2ccc(Cl)cc2)CC1c1cccc(Nc2ccnc3cc(C(F)(F)F)ccc23)c1 (stereo not given) | 32.9%
28 | COc1ccc(C(=O)/C=C/c2ccc(C)cc2)cc1OC | 47.6%
29 | COc1ccc(/C=C/c2c(C(=O)/C=C/c3ccc(Cl)cc3)c(C)nc3ccccc23)cc1 | 34.7%
30 | CN(C)CCCOc1ccccc1NC1=C(Cl)C(=O)C(Nc2ccccc2OCCCN(C)C)=C(Cl)C1=O | -60.6% (active)
31 | CN(CC(=O)O)c1ccc(/C=C/c2ccnc3ccccc23)cc1 | -0.654% (active)
32 | C[C@@H](C(=O)O)c1ccc2c3cc(Cl)ccc3n(Cc3cc(=O)oc4ccc(Cl)cc34)c2c1 | 113%
33 | c1cc2nc(-c3cn[nH]c3)c3c(c2cc1-c1cn[nH]c1)C1CCC3C1 (stereo not given) | 78.9%
34 | CCN(CC)C(=O)CC1=C(C)/C(=C/c2[nH]c(-c3ccc[nH]3)cc2OC)N=C1C | 29.9%
35 | N#Cc1ccc(Oc2ccc3ccc(=O)oc3c2)cc1 | 93.4%
36 | O=S(=O)(Cc1ccc(Cl)cc1Cl)c1ccc(Cl)cc1 | -29.8% (active)
37 | C#CCOc1ccc2ncnc(Nc3cccc(CNC(=O)CCl)c3)c2c1 | -3.41% [8.25 µM] (active)
38 | FC(F)(F)c1ccccc1-c1cn2c(ccc3ccccc32)n1 | 105%
39 | CC1(C)N=C(N)N=C(N)N1c1ccc(CCCCc2ccccc2)c(Cl)c1 | -20.8% (active)
40 | C=CCOc1c(Br)cc(Br)cc1Br | 96.8%
